# Data published in publication PMC7819943, “Rice protein-binding microarrays: a tool to detect cis-acting elements near promoter regions in rice”.
# The full ranking holds about 35,000 sequences; the median of “fluorescence intensity (a.u.)” is about 10,000, and the highest 2% start at about 52,000. This excerpt belongs to a sample that is enriched for the highest values.
# Target: T1, OsWOX13 (Oryza sativa, UniProt Q5QMM3 1-267)
# T1 sequence: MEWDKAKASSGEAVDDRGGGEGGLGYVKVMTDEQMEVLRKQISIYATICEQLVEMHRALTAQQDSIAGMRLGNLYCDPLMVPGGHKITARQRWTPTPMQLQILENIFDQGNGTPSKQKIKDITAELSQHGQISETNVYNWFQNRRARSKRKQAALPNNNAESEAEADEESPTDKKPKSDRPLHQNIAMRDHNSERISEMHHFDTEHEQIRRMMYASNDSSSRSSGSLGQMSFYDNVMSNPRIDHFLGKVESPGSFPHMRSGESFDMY
# Test: protein-binding microarray (RPBM); PBS, 2% BSA, 51.3 ng/ul salmon testes DNA, 50 uM zinc acetate, 200 nM TF, 25 C, 1 h; high values mean tight binding
# Conditions: protein: recombinant; tags: N-terminal polyhistidine and DsRed monomer fusion (pET32a); label: CyDye5-dUTP incorporated in the synthesized complementary strand; 3' TTTTT single-stranded linker to array surface; dsDNA, one strand shown
# Outline: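 In PBS with 2% BSA, salmon testes DNA and 50 µM zinc acetate, 200 nM protein was incubated on a custom Agilent array at 25 °C for 1 h and then washed off. The array had been made double-stranded by primer extension with Cy5-dUTP and blocked with 2% BSA. The proteins were transcription factors fused N-terminally to polyhistidine and DsRed, expressed in E. coli BL21-CodonPlus and purified on Ni–NTA. The binding signal is per-feature fluorescence intensity (arbitrary units) from an Axon 4000B scanner.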
row,Sequence,binding signal
1,ACAAAACCAACTAATTAGGCAGGCAGCCATTTACCTCCATCGGAGTCACCTAGTGCAG,5480 fluorescence intensity (a.u.)
2,TAGCCACCGTGATTGATTGATCTATAGATCGATTGGTGCCCGGAGTCACCTAGTGCAG,64000 fluorescence intensity (a.u.)
3,CATTTAATTCATTGTTATATATATATATATATAGACACACCGGAGTCACCTAGTGCAG,3920 fluorescence intensity (a.u.)
4,TCAAAATTAGAAGTTTGAAGAAATTGGAACGATGTGATGGCGGAGTCACCTAGTGCAG,7940 fluorescence intensity (a.u.)
5,GGAATTGGTAACAGCAAGCTTAACAGAGAAAGGTAGTCGACGGAGTCACCTAGTGCAG,8350 fluorescence intensity (a.u.)
6,TTGGAAGTTTGATTGAAATTGGAACGATGTGACGGGAAAGCGGAGTCACCTAGTGCAG,23300 fluorescence intensity (a.u.)
7,GTTTATAATAATTAAAACTTAATTAATCACATGTTATTACCGGAGTCACCTAGTGCAG,22900 fluorescence intensity (a.u.)
8,TGGAAATTGATGGAGGATGATCTGCAATTAGAAAGAAGAACGGAGTCACCTAGTGCAG,29700 fluorescence intensity (a.u.)
9,AAAATAAATAAATAAATTTGGTAACATTGATTAATTAGGACGGAGTCACCTAGTGCAG,21200 fluorescence intensity (a.u.)
10,TTTGATTTGATTTGATTTGATTGAATTAATTTGAGTCCGACGGAGTCACCTAGTGCAG,65400 fluorescence intensity (a.u.)
11,GTGATTACATTGATAATAATTGATTGAATCAGTTTGTTCTCGGAGTCACCTAGTGCAG,62600 fluorescence intensity (a.u.)
12,AGATAATTCTTACTAGATGATTATTGTATATGCTGCTATCCGGAGTCACCTAGTGCAG,9000 fluorescence intensity (a.u.)
13,GAAATTACATATGACAAATCCAGAATTTTGATGGAGTGGTCGGAGTCACCTAGTGCAG,6770 fluorescence intensity (a.u.)
14,TAATTAATTATAATTAATTAATCCTACTGGTGCTTTCCTTCGGAGTCACCTAGTGCAG,54300 fluorescence intensity (a.u.)
15,TTGTTTGATTTGTTAGGGGTGGTAAGAGCAGCCTTGTATTCGGAGTCACCTAGTGCAG,21000 fluorescence intensity (a.u.)
16,TTTATAATAGTTAATATTTAATTGATCATTTGCTAATGAGCGGAGTCACCTAGTGCAG,24900 fluorescence intensity (a.u.)
17,CATATCCCATTTGCCAATCACACCCTGAGAGTATGTATATCGGAGTCACCTAGTGCAG,6560 fluorescence intensity (a.u.)
18,AAGATACGTGATTGAAATCATTCCATTATGGACGACATTGCGGAGTCACCTAGTGCAG,54000 fluorescence intensity (a.u.)
19,TCTAAACTAATCTAATCTAGCAACGCGATTTAGCCGATACCGGAGTCACCTAGTGCAG,9190 fluorescence intensity (a.u.)
20,AAAACAAATTTTATTATAAATATACGTTTAACTAACTTAGCGGAGTCACCTAGTGCAG,6070 fluorescence intensity (a.u.)
21,TCTGGTCGTAAATTGACAACCAACCTTAAGAAAATCCAGGCGGAGTCACCTAGTGCAG,21300 fluorescence intensity (a.u.)

row,Sequence,binding signal
1,TCATAAATTATTTATAATTGCCTTGCTTAATTTACGCCTTCGGAGTCACCTAGTGCAG,28900 fluorescence intensity (a.u.)
2,TTTGCCACTAATTAATCTACTAATGGCTTATGATAGTCATCGGAGTCACCTAGTGCAG,10700 fluorescence intensity (a.u.)
3,CACGATGATTGTTTGTATATGGAAACACCAAAATGGTCTACGGAGTCACCTAGTGCAG,54700 fluorescence intensity (a.u.)
4,TAATACTTAATTAATTATATGCTAAATGCTTCTTCGTTTTCGGAGTCACCTAGTGCAG,27300 fluorescence intensity (a.u.)
5,TGTATGATTTATGTATAATTAGAGATATACAATCATATAACGGAGTCACCTAGTGCAG,16900 fluorescence intensity (a.u.)
6,CCACCGTGATTTTCGCTCCCATCACCGCGCGAGGACTCCGCGGAGTCACCTAGTGCAG,3320 fluorescence intensity (a.u.)
7,GCTCCGGCGAGGCGAGGTCGGAGATCCCACCGCCGTGTCGCGGAGTCACCTAGTGCAG,65500 fluorescence intensity (a.u.)
8,TTAATTGATTCCATGAAGGTATAATGATACTTTTATGGTACGGAGTCACCTAGTGCAG,65000 fluorescence intensity (a.u.)
9,ATCATAATTTGAAATTCAAATTCATACTGTTCAAACAAAGCGGAGTCACCTAGTGCAG,17600 fluorescence intensity (a.u.)
10,CTATTGATTGTTGGCGAGCATGTTCTTATCCAGTTGACTTCGGAGTCACCTAGTGCAG,33100 fluorescence intensity (a.u.)
11,AGCCTAATTAATCCGTCATCAGCAAATGTTTATTGTAGCACGGAGTCACCTAGTGCAG,29700 fluorescence intensity (a.u.)
12,TGGTGGTGGCTGGCGGCGGGGAGGATGAGAACGAGAGAAGCGGAGTCACCTAGTGCAG,3920 fluorescence intensity (a.u.)
13,TTGAGCCTAATTACGCCATGATTTGACAATGTGATGCTACCGGAGTCACCTAGTGCAG,40200 fluorescence intensity (a.u.)
14,AGTGATTAGATTAGTGAACTGATTAACATTTCTTGTGTTCCGGAGTCACCTAGTGCAG,64700 fluorescence intensity (a.u.)
15,TACACGAGATTGGAGGCACTAGGCCTCAGTACATGGCACGCGGAGTCACCTAGTGCAG,3870 fluorescence intensity (a.u.)
16,TTCATTAATTGATTATTACTAGTAGGGATGGTTGGTTCAACGGAGTCACCTAGTGCAG,30700 fluorescence intensity (a.u.)
17,GTCAAGTAACTGAACATTTTAATTGCTGCCGATTATTACCCGGAGTCACCTAGTGCAG,13400 fluorescence intensity (a.u.)
18,TGTGGCTAAATTTATCAATTGAATGGGCTAGAGGCACGCTCGGAGTCACCTAGTGCAG,17400 fluorescence intensity (a.u.)
19,GAACAATAGATTAATATATAATTAAATAAATATTAGTCAACGGAGTCACCTAGTGCAG,25100 fluorescence intensity (a.u.)
20,TAAATAAATGATTGGGCTTGTTAATGGGCTTCCTCTTCCTCGGAGTCACCTAGTGCAG,41900 fluorescence intensity (a.u.)
21,ATCTAAGCTCATCTCAACCAATCACAACCATCGTTGATTTCGGAGTCACCTAGTGCAG,3410 fluorescence intensity (a.u.)
